This passage reports growth inhibition results from PubChem BioAssay (NCI).

This is part of a sample that, as a whole, favours compounds with a hit. Of some 79,000 tested, about 15% had one in any assay. Values without a mark were called inactive. Calls of active or inactive are those of the source. No stated cut-off is given here; in the data, active means growth inhibition above about 70%; inactive means the rest.

Test [1] is described as follows: NCI Yeast Anticancer Drug Screen. Data for the rad50 strain (AID 155).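 Further: 0% = growth of vehicle-only cultures of the same strain.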 The following applies: S. cerevisiae rad50 strain growth inhibition; at 50.0 µM; stronger effect = higher value. An outline of the steps: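 Yeast carrying a defined DNA repair defect were exposed to test compounds, and growth was compared with vehicle-treated controls to give percent inhibition.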
A short description of test [2]: NCI Yeast Anticancer Drug Screen. Data for the mec2-1 strain (AID 157). Conditions: S. cerevisiae mec2-1 strain, at 50.0 µM, stronger effect = higher value. Put shortly: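 mec2-1 yeast strain, carrying an alteration in DNA damage repair or cell cycle control, was exposed to compounds; growth inhibition was measured relative to vehicle-treated controls.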
Test [3] is described as follows: NCI Yeast Anticancer Drug Screen. Data for the sgs1 mgt1 strain (AID 161).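 Further: 0% = growth of cultures given vehicle only.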 The following applies: S. cerevisiae sgs1 mgt1 strain, at 50.0 µM, stronger effect = higher value. Put shortly:
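Growth of a repair-deficient yeast mutant was monitored after compound treatment and expressed as inhibition relative to vehicle-treated cultures.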

Test [4] in a line: NCI Yeast Anticancer Drug Screen. Data for the cln2 rad14 strain (AID 165).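 Further: 0% = growth equal to vehicle treated cultures.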 The following applies: S. cerevisiae cln2 rad14 strain, at 50.0 µM, stronger effect = higher value. Put shortly: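 Yeast carrying cln2 and rad14 alterations (cell cycle control and DNA damage repair) were exposed to compounds. Growth inhibition was measured against vehicle-treated controls.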
Test [5] in a line: NCI Yeast Anticancer Drug Screen. Data for the bub3 strain (AID 167). The following applies: S. cerevisiae bub3 mutant strain, at 50.0 µM, stronger effect = higher value. An outline of the steps: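 Compounds were applied to a genetically altered yeast strain carrying a cell-cycle control defect. Growth inhibition was scored against vehicle-treated controls.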
A short description of test [6]: NCI Yeast Anticancer Drug Screen. Data for the mlh1 rad18 strain (AID 175). Conditions: S. cerevisiae mlh1 rad18 strain growth inhibition; at 50.0 µM; stronger effect = higher value. An outline of the steps:
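Growth inhibition of the yeast strain was measured after compound exposure and expressed relative to vehicle-treated controls. The strain carries defined defects in DNA damage repair.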

As to `O=C1NC(=O)C(=C/C=C/c2ccccc2)C(=O)N1`, the growth inhibition in test [1] is 34.2%; in test [2], -3.5%; in test [3], 18.6%; in test [4] it was 16.4%; in test [5], 10.5%; in test [6] it was -2.25%.
`CC1CCNC(C)C1` (stereo unspecified): the growth inhibition in test [1] was 35.3%; in test [2] it was -10.4%; in test [3] it was -13.8%; in test [4] it was -62.9%; in test [5] it was 17.9%; in test [6] it was 8.6%.
For the compound `Cc1ccc(-n2c(=O)[nH]c3ccccc3c2=O)cc1[N+](=O)[O-]`, the growth inhibition was 12.9% in test [1]; 12.3% in test [2]; 33% in test [3]; 23.2% in test [4]; 35.4% in test [5]; 26.6% in test [6].
As for `Cc1ccc(Oc2ccc3c(c2)CN(C)CC3)cc1`, the growth inhibition in test [1] is 93.8% (active); in test [2], 90.5% (active); in test [3], 96.8% (active); in test [4], 74.5% (active); in test [5] it was 96.6% (active); in test [6] it was 95.7% (active).
Turning to `CCOC(=O)CC(Br)C(=O)CBr` (stereo unspecified), the growth inhibition in test [1] is -9.15%; in test [2], 11%; in test [3], 7.15%; in test [4], -17.8%; in test [5], 2.6%; in test [6], -9.6%.
Take `[O-][Cl+3]([O-])([O-])[O-].[O]=[Ru]=[O].c1ccc(-c2ccccn2)nc1.c1ccc(-c2ccccn2)nc1`: the growth inhibition in test [1] is 21.9%; in test [2], 20.9%; in test [3], 22.4%; in test [4], 14.2%; in test [5] it was 13.7%; in test [6], 27.4%.
Consider `N#Cc1ccc([N+](=O)[O-])cc1`, for which the growth inhibition in test [1] was -1.15%; in test [2] it was 9.25%; in test [3], 1.7%; in test [4], 1.2%; in test [5], -43.8%; in test [6], -43.9%.
With `c1cc[c]([Pb]([S]c2ccccn2)([c]2ccccc2)[c]2ccccc2)cc1`, the growth inhibition in test [1] is 99.2% (active); in test [2], 99.1% (active); in test [3], 99.5% (active); in test [4], 99% (active); in test [5], 99% (active); in test [6] it was 99.2% (active).
On to `O=c1[nH]c2ccccc2c(=O)n1-c1ccco1`, for which the growth inhibition in test [1] was 4.2%; in test [2], -13.5%; in test [3] it was -9%; in test [4], -15.4%; in test [5], -25.1%; in test [6], -1.65%.
As to `Cc1ccc(OP(=O)(Oc2ccc(C)cc2)Oc2ccc(C)cc2)cc1.Cc1ccc(OP(=O)(Oc2ccc(C)cc2)Oc2ccc(C)cc2)cc1.Cc1ccc(OP(=O)(Oc2ccc(C)cc2)Oc2ccc(C)cc2)cc1.Cc1ccc(OP(=O)(Oc2ccc(C)cc2)Oc2ccc(C)cc2)cc1.[Cr+3].[O-][Cl+3]([O-])([O-])O`, the growth inhibition in test [1] is 0.95%; in test [2] it was -2.2%; in test [3], 0.15%; in test [4], -3.05%; in test [5], -4.35%; in test [6], -3.55%.
On to `Cc1cccc(NC(N)=S)c1`, for which the growth inhibition in test [1] is 11.6%; in test [2], 1.55%; in test [3], 5.65%; in test [4], -4.35%; in test [5], -8.15%; in test [6], 8.35%.
On to `CN1CCC(O)(c2ccccc2)C(C(O)c2ccccc2)C1` (stereo unspecified), for which the growth inhibition in test [1] is 5.2%; in test [2] it was -21.7%; in test [3], 17.9%; in test [4], -8.55%; in test [5] it was -23.9%; in test [6], -20.6%.
`CC(C)NCCc1c[nH]c2ccccc12`: the growth inhibition in test [1] was 3%; in test [2], -7.15%; in test [3] it was 12.4%; in test [4], -60%; in test [5], 13.3%; in test [6], 1.65%.
As for `CCc1cc(C)cc2[n+]1CC=C2C`, the growth inhibition is 6.45% in test [1]; 5.1% in test [2]; 6.85% in test [3]; 21.7% in test [4]; -0.7% in test [5]; 14.5% in test [6].
In the case of `C[C@]12CCc3nonc3C1CC[C@@H]1C2CC[C@@]2(C)C1CC[C@@H]2O` (stereo partly specified), the growth inhibition was 3.65% in test [1]; -0.65% in test [2]; -0.4% in test [3]; -53.1% in test [4]; -7.55% in test [5]; -2.1% in test [6].
On to `O=C(Nc1ccccc1)c1ccc([As](c2ccc(C(=O)Nc3ccccc3)cc2)c2ccc(C(=O)Nc3ccccc3)cc2)cc1`, for which the growth inhibition in test [1] was -8.9%; in test [2], -7%; in test [3], -4.85%; in test [4] it was -23.9%; in test [5] it was -19.2%; in test [6] it was -33.5%.
In the case of `CCN(CC)[P+](C1=C(Cl)C(=O)C(Cl)=C(Cl)C1=O)(N(CC)CC)N(CC)CC`, the growth inhibition in test [1] was 1.25%; in test [2] it was -12%; in test [3], -6.6%; in test [4], -19.5%; in test [5], 8.45%; in test [6] it was -17.5%.
Regarding `CS(=O)(=O)c1ccc(COP(N)(=O)N(CCCl)CCCl)cc1` (stereo unspecified), the growth inhibition in test [1] is 17.1%; in test [2], -8.05%; in test [3], -0.95%; in test [4] it was 11.3%; in test [5], -4.2%; in test [6], 17.7%.
For the compound `CN(C)C(=O)C(CC[N+](C)(C)C)(c1ccccc1)c1ccccc1`, the growth inhibition in test [1] was 8.65%; in test [2], 5.5%; in test [3], 5.55%; in test [4], 24.7%; in test [5] it was -3.9%; in test [6], -10.1%.
For the compound `Cc1cccc(C)c1NC(=O)C(=O)C1C(=O)NC(=O)NC1=O`, the growth inhibition in test [1] was -45.5%; in test [2], -2.6%; in test [3], -6%; in test [4] it was 15.8%; in test [5], -17.1%; in test [6] it was -31.9%.
For the compound `O=[N+]([O-])c1ccc(-n2nc3ccc4c(no[n+]4[O-])c3n2)cc1`, the growth inhibition was -21.6% in test [1]; 23.5% in test [2]; 20.1% in test [3]; 16.6% in test [4]; -15.6% in test [5]; -25.6% in test [6].
